Hits are enriched below; roughly 19% of the tested compounds scored in any of these assays.
HT1080 IDH1KD tx: qHTS for induction of synthetic lethality in tumor cells producing 2HG: qHTS for the HT-1080-IDH1KD cell line; Potency, µM (top dose mostly 46.1 µM), inactives show top-dose activity, negative = toxicity, actives largely listed as cytotoxic; HT-1080 IDH1 knockdown viability, ATP luminescence, 48 h; hit rate 2% among 360,000; AID 686971, 2013;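 further: potency means the concentration at half of the fitted maximal effect; 0% = DMSO wells and -100% = cell-free medium wells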
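Cytotoxicity counter-line: IDH1KD HT-1080, 48 h, CellTiter-Glo. Curves classed by r2, magnitude and activity.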
IL1B secr inh: qHTS for Inhibitors of Inflammasome Signaling: IL-1-beta AlphaLISA Primary Screen; activity change, % at 57.5 µM; hit rate 4.7% among 360,000; AID 743279, 2014; THP-1 LPS/ATP IL-1B secretion, AlphaLISA, 16 h; active compounds read low; in the data active means activity change below about -50%; inconclusive means mostly about -30% to -49%
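Secreted IL-1B measured by AlphaLISA bead assay after 16 h compound exposure of THP-1 cells; compounds (final up to 57.5 uM) added 1 h before LPS (250 ng/mL) and ATP (1.25 mM) stimulation; lower signal means less secretion.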
DT40 TDP1 no CPT: qHTS for Inhibitors of human tyrosyl-DNA phosphodiesterase 1 (TDP1): qHTS in cells in absence of CPT. DT40 Tdp1-/- hTDP1 cells, no CPT, ATP luminescence, 48 h. Potency, µM (series often up to 46.2 µM), for the others: at the highest dose activity change, negative = growth inhibition, most hits filed as inhibitors. hit rate 15% among 420,000. AID 686978, 2013; further: potency means the concentration at half of the fitted maximal effect; nearly all actives have a fitted effect of over 55% in size
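Growth kinetics read by CellTiter-Glo luminescence after ≥48 hr at 37 °C. Cells: DT40 Tdp1-/- stably carrying human TDP1, 400 per well, compound exposure in the absence of CPT (DMSO vehicle).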
HT1080NT lethal: qHTS for induction of synthetic lethality in tumor cells producing 2HG: qHTS for the HT-1080-NT fibrosarcoma cell line. HT-1080-NT fibrosarcoma viability, CellTiter-Glo ATP luminescence, 48 h. Potency, µM (titrated, usually from 46.1 µM), for the others: at the top dose activity, negative = less viability, usual class: cytotoxic. hit rate 1.6% among 360,000. AID 686970, 2013;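 further: NT is the 2HG producing partner of a matched IDH1 knockdown line; potency means the concentration at half of the fitted maximal effect; 0% = DMSO-treated cells and -100% = media-only wells without cells; nearly all actives have a fitted effect of over 55% in size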
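Fibrosarcoma NT cells, 750 per well in 5% FBS RPMI, were exposed to compound for 48 hours. Viability: CellTiter-Glo luminescence.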
DT40 TDP1 CPT: qHTS for Inhibitors of human tyrosyl-DNA phosphodiesterase 1 (TDP1): qHTS in cells in presence of CPT; chicken DT40 Tdp1-/-;hTDP1 cells + 20 nM CPT, ATP luminescence, 48 h; Potency, µM (titrated, usually from 46.2 µM), for the others: at the highest dose activity change, negative = growth inhibition, usual class: inhibitors; hit rate 12% among 420,000; AID 686979, 2013; further: potency means the concentration at half of the fitted maximal effect; nearly all actives have a fitted effect of over 55% in size
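Cell growth measured by CellTiter-Glo luminescence after a minimum 48 h, 37 C compound exposure with 20 nM CPT in Tdp1-knockout DT40 cells stably expressing hTDP1, seeded 400/well; qHTS titration format.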
* marks the source's active call; other numbers are inactive results; i = inactive; ? = inconclusive; . = no result shown; [ ] = dose if it differs, or a comment. Unless noted, the call rests on the fitted dose curve; in most records, active means well fitted curve in the direction sought with a large enough effect; inconclusive means small, poorly fitted or top-dose-only effect, or another doubt; inactive means no such curve, though single readings can be large; an effect the other way counts as inactive or inconclusive. Unless noted, on the % scale 0 is the no-effect control and ±100 the full control effect.

SMILES	HT1080 IDH1KD tx	IL1B secr inh	DT40 TDP1 no CPT	HT1080NT lethal	DT40 TDP1 CPT
CCCCn1c(N)c(N(CC(C)C)C(=O)C2CCN(S(=O)(=O)c3ccc(C)c(C)c3)CC2)c(=O)[nH]c1=O	1.0%	?	-7.2%	13.7%	?
Cc1cc(Oc2cc(NN3CCCCC3)c([N+](=O)[O-])cc2[N+](=O)[O-])c(C(=O)c2ccccc2)cc1Cl	1.8%	0.7	?	0.0%	20.6µM*
COc1ccc(C(=O)NC(=S)NNC(=O)c2cnccn2)cc1	2.91µM*	23.0	20.6µM*	?	20.6µM*
CCN(CC(=O)Nc1ccc(OC)cc1)C(=O)c1cc(-c2cccs2)nn1-c1ccccc1	-16.5%	-11.1	16.4µM*	-3.3%	?
COc1cc(CN2CCCC(C(=O)c3ccc4c5c(cccc35)CC4)C2)cc(OC)c1O (centres undefined)	-9.7%	-6.7	4.61µM*	-27.6%	4.61µM*
COc1ccc(OCC(=O)Nc2ccc3c(c2)nc(CCN2CCN(c4ccccn4)CC2)n3C)cc1	?	56.3	?	-29.4%	18.4µM*
Nc1nc(N)c(C=Nc2ccc(Br)cc2)c(Nc2ccc(Br)cc2)n1	1.4%	?	13µM*	-0.9%	14.6µM*
CCOc1ccc(/C=N/NC(=O)c2cc(-c3ccco3)nc3ccccc23)cc1	-13.1%	-14.8	23.1µM*	?	?
COc1ccc(N/C=C/C(=C(C#N)C#N)N(C)C)cc1	26.6%	0.3	-2.7%	21.1%	-18.3%
COc1ccc(-c2nc(-c3cccnc3)no2)cc1	11.8%	0.0	15.8µM*	13.1%	?
O=C1[C@H]2[C@@H](c3ccccc3)N[C@]3(CCCN(Cc4ccco4)C3=O)[C@H]2C(=O)N1Cc1ccccc1	-1.4%	-20.9	?	-7.5%	?
CCOC(=O)N1CCN(C(=O)CN(C)S(=O)(=O)c2ccc(OCC)cc2)CC1	10.4%	2.7	-6.0%	3.3%	1.0%
O=C(O)CC/C(=N\NC(=O)c1ccccc1Br)c1ccccc1	10.7%	-0.3	-8.1%	13.3%	-8.0%
COc1ccc(Cl)cc1Cn1c(C)c(C(=O)NCc2cccc([N+](=O)[O-])c2)sc1=O	1.7%	?	?	-0.1%	?
C/C(=N\Nc1ccc(Cl)c(Cl)c1)c1ccc(-n2ccnc2)cc1	-25.5%	-65.1*	?	-22.7%	?
Cc1ccc(C)c(OCc2cc(C(=O)N3CC[C@@H]4CCCC[C@H]4C3)no2)c1	-1.6%	i	25.9µM*	4.0%	?
O=C(c1ccc2c(c1)N(Cc1ccccc1F)C(=O)c1ccccc1S2(=O)=O)N1CCCCC1	.	.	16.4µM*	.	?
O=C(NCCN1Cc2ccccc2OC(c2ccccc2F)C1)c1ccco1 (centres undefined)	.	.	?	.	12.8%[9.04 µM]
COC(=O)C1=CN(c2ccc(C(C)(C)C)cc2)C(N)=C(C#N)C1c1ccc(OC)cc1 (centres undefined)	-2.2%	-13.3	?	-5.0%	?
COc1ccc(CN2C(=O)C(Cc3ccccc3)Nc3ncnc(N4CCN(c5ccccc5)CC4)c32)cc1 (centres undefined)	-7.2%	?	?	?	?
COc1ccccc1NC(=O)c1cnc(SCC(=O)NCC2CCCO2)n(C)c1=O (centres undefined)	-23.4%	-97.0*	?	-39.6%	10.3µM*
CC[C@@H]1CC=C[C@H]2[C@H]1C(=O)N(Cc1ccccc1)[C@H]2c1ccc(OC)c(Cl)c1	?	25.3	13µM*	-27.7%	18.4µM*
COc1ccc2c(c1)CCc1c(C(=O)Nc3c(C)nn(Cc4ccc(C)cc4)c3C)noc1-2	.	.	9.2µM*	.	10.3µM*
COc1cc(OC)c(-c2nc3cnccc3n2C)cc1OC	-17.7%	-0.5	-0.2%	10.5%[9.24 µM]	5.7%
O=C(Nc1cccc(Cl)c1)c1ccc(-n2cncn2)c([N+](=O)[O-])c1	0.7%	-8.2	?	2.3%	?
SMILES	HT1080 IDH1KD tx	IL1B secr inh	DT40 TDP1 no CPT	HT1080NT lethal	DT40 TDP1 CPT
CCN(CC)C(=O)C1CCCN(c2ncnc3c2c(-c2ccccc2)cn3-c2cccc(C)c2)C1 (centres undefined)	.	.	?	.	14.6µM*
O=C(COc1ccc(-c2nnc(N3CCCCC3)c3ccccc23)cc1)N1CCCCC1	?	-17.2	16.4µM*	-23.3%	?
COc1ccc(-c2oc(=O)c3cc(OC)c(OC)cc3c2-c2cc(F)cc(OC)c2)cc1	4.9%	0.8	18.4µM*	-6.4%	?
CCN(CC)CCNC(=O)c1cc(Br)c(N)cc1OC	-15.9%	7.4	-17.6%	-1.4%	-7.3%
CCN1CCN(C(c2ccc(F)cc2)c2sc3nc(-c4ccco4)nn3c2O)CC1 (centres undefined)	.	.	?	.	-2.3%
Cc1ccsc1C(=O)OC(C)C(=O)NC1CCCCC1C (centres undefined)	-3.0%	-6.1	-15.5%	-0.9%	-10.9%
CC(C)(O)c1ccc2c(c1)CCC1C(C)(C(=O)O)CCCC21C (centres undefined)	4.6%	12.3	-13.1%	2.4%	-8.7%
O=C(Cc1ccccc1)NCc1ccc(-n2cccc2)cc1	5.8µM*	26.1	3.66µM*	5.17µM*	3.26µM*
O=C(c1cc2ccccc2oc1=O)N(Cc1ccco1)Cc1cccs1	1.1%	-24.9	?	6.4%	20.6µM*
O=C(N/N=C/c1cccc2ccccc12)c1cccnc1	20.3%	-0.1	5.6%	17.2%	-0.7%
O=C(COC(=O)Cc1ccsc1)Nc1ccc(Br)cc1F	8.6%	0.5	1.4%	-1.2%	-8.1%
O=C(CN1C(=O)NC2(CCCCC2)C1=O)NCc1ccc2c(c1)OCO2	3.6%	-11.7	13.4%	0.5%	-8.1%
CC(C)(C)OC(=O)Nc1ccccc1-n1nnnc1C(C(=O)c1ccc(F)cc1)N1CCN(c2ccccn2)CC1 (centres undefined)	4.1%	29.6	-25.9%	5.5%	-1.7%
O=C(c1cc([N+](=O)[O-])ccc1Cl)N1CCN(Cc2ccccc2)CC1	-3.8%	-53.1*	-9.0%	1.3%	-10.0%
O=C(O)c1cccs1	.	.	-5.6%	.	-5.3%
O=C(c1ccc(Nc2cccc(C(F)(F)F)c2)nc1)N1CCCC1	-23.6%	-20.1	-28.3%	-6.5%	?
C=CC[C@@H](CC(=O)N(CCO)Cc1ccccc1)C(=O)NCCOC(=O)[C@@H](CC=C)Cc1ccc(F)cc1	-1.1%	-1.9	13µM*	-2.5%	20.6µM*
